# Assay results taken from PubChem BioAssay (EPA / NIEHS).
# The source made the active and inactive calls. How the source made its calls: active means hit-call score of the fitted dose curve at least 0.9, where 1 is the maximum; inactive means score below 0.9.
# Experiments:
# Details in all cases: mRNA level, 48 h; actives raise or lower the signal
# [1] = read-out: Caspase-3 (Homo sapiens) (UniProt P42574); experiment: LTEA_HepaRG_CASP3: Life Technologies and Expression Analysis (LTEA) Assay for cysteine-aspartic acid protease (CASP3) using HepaRG (AID 2283477)
# In short: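 HepaRG, 48 h exposure, 8 conc. (top 100 uM, half-log steps, duplicate), 0.5% DMSO vehicle; qRT-PCR of CASP3 transcript, housekeeping-normalised (ACTB/GAPDH/POLR2A); bidirectional curve fit vs DMSO baseline.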
# [2] = read-out: Cytochrome P450 (CYP24A1), CYP24A1 (gene 1591); experiment: LTEA_HepaRG_CYP24A1: Life Technologies and Expression Analysis (LTEA) Assay for Cytochrome P450 (CYP24A1) using HepaRG (AID 2283478)
# In short: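 qRT-PCR read-out: CYP24A1 transcript levels normalized to three housekeeping genes, bidirectional curve fits against 0.5% DMSO baseline. Human HepaRG cells treated 48 h with chemicals at eight concentrations from 100 uM in half-log steps.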
# [3] = read-out: Cytochrome P450 (CYP1A2), CYP1A2 (gene 1544); experiment: LTEA_HepaRG_CYP1A2: Life Technologies and Expression Analysis (LTEA) Assay for Cytochrome P450 (CYP1A2) using HepaRG (AID 2283479)
# In short: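 HepaRG, 48 h exposure, top 100 uM, half-log 8-pt, 0.5% DMSO vehicle, duplicates. Readout: TaqMan qRT-PCR of CYP1A2 mRNA, housekeeping-normalized (ACTB/GAPDH/POLR2A). Gain/loss fit relative to DMSO baseline.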
# [4] = read-out: cysteine-aspartic acid protease (CASP8), CASP8 (gene 841); experiment: LTEA_HepaRG_CASP8: Life Technologies and Expression Analysis (LTEA) Assay for cysteine-aspartic acid protease (CASP8) using HepaRG (AID 2283480)
# In short: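 qRT-PCR readout of CASP8 mRNA, normalized to three housekeeping genes, after 48 h chemical exposure of HepaRG cells; 8-point half-log series, top 100 uM, 0.5% DMSO vehicle. Bidirectional curve fitting against DMSO baseline.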
# [5] = read-out: Cytochrome P450 (CYP2B6), CYP2B6 (gene 1555); experiment: LTEA_HepaRG_CYP2B6: Life Technologies and Expression Analysis (LTEA) Assay for Cytochrome P450 (CYP2B6) using HepaRG (AID 2283481)
# In short: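 Read-out is CYP2B6 mRNA by TaqMan qRT-PCR, normalized to three housekeeping genes and fitted bidirectionally against 0.5% DMSO baseline. Human HepaRG cells received test chemicals for 48 h, top concentration 100 uM, half-log dilutions.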
# [6] = read-out: Cytochrome P450 2C19 (Homo sapiens) (UniProt P33261); experiment: LTEA_HepaRG_CYP2C19: Life Technologies and Expression Analysis (LTEA) Assay for CYP2C19 using HepaRG (AID 2283482)
# In short: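 HepaRG, 48 h chemical exposure, 8-pt half-log series from 100 uM in 0.5% DMSO, duplicates. Readout: CYP2C19 mRNA by TaqMan qRT-PCR, housekeeping-normalized. Bidirectional fit vs DMSO baseline; phenobarbital 1mM as induction control.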
# [7] = read-out: CYP2C8 (gene 1558); experiment: LTEA_HepaRG_CYP2C8: Life Technologies and Expression Analysis (LTEA) Assay for CYP2C8 using HepaRG (AID 2283483)
# In short: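 HepaRG (human liver line), 48 h chemical exposure, 8-pt half-log series from 100 uM, 0.5% DMSO vehicle. Readout: CYP2C8 transcript by qRT-PCR, housekeeping-normalized. Bidirectional fit vs DMSO baseline.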
# [8] = read-out: CYP2E1 (gene 1571); experiment: LTEA_HepaRG_CYP2E1: Life Technologies and Expression Analysis (LTEA) Assay for CYP2E1 using HepaRG (AID 2283485)
# In short: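 CYP2E1 transcript measured by Fluidigm qRT-PCR against three housekeeping genes in human HepaRG cells treated 48 h (top 100 uM, half-log steps, 0.5% DMSO vehicle). Gain or loss fitted relative to DMSO baseline.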
# [9] = read-out: CYP4A11 (gene 1579); experiment: LTEA_HepaRG_CYP4A11: Life Technologies and Expression Analysis (LTEA) Assay for CYP4A11 using HepaRG (AID 2283486)
# In short: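 CYP4A11 transcript levels were quantified by TaqMan qRT-PCR after HepaRG human liver cells were treated for 48 hours with test chemicals (top 100 uM, half-log dilutions, 0.5% DMSO). Gain or loss of signal was fitted relative to DMSO.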
# Chain of Cytochrome P450 2C19 (Homo sapiens) (P33261 whole entry, looked up): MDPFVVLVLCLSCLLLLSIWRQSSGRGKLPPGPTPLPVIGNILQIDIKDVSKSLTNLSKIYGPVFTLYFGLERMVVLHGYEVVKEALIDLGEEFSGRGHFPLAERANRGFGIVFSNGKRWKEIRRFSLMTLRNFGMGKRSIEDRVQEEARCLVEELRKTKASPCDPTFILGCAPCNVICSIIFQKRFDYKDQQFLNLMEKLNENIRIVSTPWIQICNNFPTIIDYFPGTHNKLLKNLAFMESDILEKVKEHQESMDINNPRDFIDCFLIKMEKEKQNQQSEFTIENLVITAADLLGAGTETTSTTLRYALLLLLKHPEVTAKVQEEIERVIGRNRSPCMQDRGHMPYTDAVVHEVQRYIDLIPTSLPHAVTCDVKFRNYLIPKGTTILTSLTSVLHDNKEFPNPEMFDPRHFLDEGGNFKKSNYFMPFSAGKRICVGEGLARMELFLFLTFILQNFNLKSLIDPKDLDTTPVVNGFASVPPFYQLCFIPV
# Chain of Caspase-3 (Homo sapiens) (P42574 whole entry, looked up): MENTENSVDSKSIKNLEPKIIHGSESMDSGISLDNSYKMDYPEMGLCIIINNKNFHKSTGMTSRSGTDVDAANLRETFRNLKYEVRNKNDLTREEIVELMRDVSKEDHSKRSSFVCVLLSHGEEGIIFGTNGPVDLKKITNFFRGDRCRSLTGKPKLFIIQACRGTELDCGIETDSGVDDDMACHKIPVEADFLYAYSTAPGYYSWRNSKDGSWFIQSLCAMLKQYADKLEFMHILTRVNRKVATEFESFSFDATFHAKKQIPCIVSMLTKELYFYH
smiles,measurement,setting,value
CCCCCOC(=O)COc1cc(N2C(=O)C3=C(CCCC3)C2=O)c(F)cc1Cl,outcome,[1],inactive
same,AC50,[2],0.00316 µM (active)
same,outcome,[3],inactive
same,outcome,[4],inactive
same,AC50,[5],25.9 µM (active)
same,outcome,[6],inactive
same,outcome,[7],inactive
same,outcome,[8],inactive
same,outcome,[9],inactive
O=C(c1ccccc1)C1CCCCC1,outcome,[1],inactive
same,outcome,[2],inactive
same,outcome,[3],inactive
same,outcome,[4],inactive
same,AC50,[5],25 µM (active)
same,outcome,[6],inactive
same,outcome,[7],inactive
same,outcome,[8],inactive
same,outcome,[9],inactive
OB(O)O,outcome,[1],inactive
same,outcome,[2],inactive
same,outcome,[3],inactive
same,outcome,[4],inactive
same,outcome,[5],inactive
same,outcome,[6],inactive
same,outcome,[7],inactive
same,outcome,[8],inactive
same,outcome,[9],inactive
O=C(O)C1(C(=O)Nc2ccc(Cl)cc2Cl)CC1,AC50,[1],28.4 µM (active)
same,outcome,[2],inactive
same,outcome,[3],inactive
same,outcome,[4],inactive
same,AC50,[5],66.9 µM (active)
same,AC50,[6],76.5 µM (active)
same,AC50,[7],82.6 µM (active)
same,AC50,[8],63.5 µM (active)
same,AC50,[9],84.8 µM (active)
CCCOC(=O)c1ccc(C(=O)OCCC)nc1,outcome,[1],inactive
same,outcome,[2],inactive
same,AC50,[3],50 µM (active)
same,outcome,[4],inactive
same,outcome,[5],inactive
same,outcome,[6],inactive
same,outcome,[7],inactive
same,outcome,[8],inactive
same,outcome,[9],inactive
C#C[C@]1(O)CC[C@H]2[C@@H]3CCC4=CC(=O)CC[C@@H]4[C@H]3CC[C@@]21CC,outcome,[1],inactive
same,outcome,[2],inactive
same,outcome,[3],inactive
same,outcome,[4],inactive
same,outcome,[5],inactive
same,AC50,[6],5.47 µM (active)
same,outcome,[7],inactive
same,AC50,[8],0.00149 µM (active)
same,AC50,[9],0.0276 µM (active)
C[C@]12C[C@H](O)[C@H]3[C@@H](CCC4=CC(=O)CC[C@@]43C)[C@@H]1CC[C@@H]2C(=O)CO,outcome,[1],inactive
same,outcome,[2],inactive
same,outcome,[4],inactive
same,AC50,[5],50 µM (active)
same,AC50,[7],50 µM (active)
same,outcome,[8],inactive
same,outcome,[9],inactive
CCOC(=O)c1ccc(O)cc1,outcome,[1],inactive
same,outcome,[2],inactive
same,outcome,[3],inactive
same,outcome,[4],inactive
same,outcome,[5],inactive
same,outcome,[7],inactive
same,outcome,[8],inactive
same,outcome,[9],inactive
C=CCOC(Cn1ccnc1)c1ccc(Cl)cc1Cl (configuration not stated),outcome,[1],inactive
same,outcome,[2],inactive
same,AC50,[4],84 µM (active)
same,AC50,[5],31.6 µM (active)
same,AC50,[6],34.3 µM (active)
same,AC50,[7],27.2 µM (active)
same,AC50,[8],13.1 µM (active)
same,AC50,[9],28.1 µM (active)
CCSC(=O)N(CC(C)C)CC(C)C,outcome,[1],inactive
same,outcome,[2],inactive
same,outcome,[3],inactive
same,outcome,[4],inactive
same,outcome,[5],inactive
same,outcome,[6],inactive
same,outcome,[7],inactive
same,outcome,[8],inactive
same,outcome,[9],inactive
CN(C)C(=O)Nc1ccc(Cl)c(Cl)c1,outcome,[1],inactive
same,outcome,[2],inactive
same,AC50,[3],30 µM (active)
same,outcome,[4],inactive
same,AC50,[5],10.9 µM (active)
same,AC50,[6],28.7 µM (active)
same,outcome,[7],inactive
same,AC50,[8],63 µM (active)
same,outcome,[9],inactive
c1ccc(Nc2ccccc2)cc1,outcome,[1],inactive
same,outcome,[2],inactive
same,outcome,[3],inactive
same,outcome,[4],inactive
same,AC50,[5],24.9 µM (active)
same,outcome,[6],inactive
same,outcome,[7],inactive
same,outcome,[8],inactive
same,outcome,[9],inactive
CCOC(=O)C(C)Oc1ccc(Oc2cnc3cc(Cl)ccc3n2)cc1 (configuration not stated),outcome,[1],inactive
same,outcome,[2],inactive
same,AC50,[3],19.2 µM (active)
same,outcome,[4],inactive
same,outcome,[5],inactive
same,AC50,[6],1.24 µM (active)
same,outcome,[7],inactive
same,AC50,[8],20 µM (active)
same,AC50,[9],43 µM (active)
COC(=O)CSc1cc(N=c2sc(=O)n3n2CCCC3)c(F)cc1Cl,outcome,[1],inactive
same,outcome,[2],inactive
same,outcome,[3],inactive
same,outcome,[4],inactive
same,AC50,[5],38.8 µM (active)
same,AC50,[6],24 µM (active)
same,outcome,[7],inactive
same,AC50,[8],50 µM (active)
same,outcome,[9],inactive
